# Reference: the supplement of paper PMC10723795
# ± gives the standard deviation of the averaged measurements.
# Tested on: BJ5TA
# Assay: nucleolar normality score relative to DMSO (fraction of DMSO control); RPE1 is a non-cancer human cell line; higher = more normal nucleoli (less nucleolar stress)
# Description: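 Selected screen hits were validated in hTERT lines (BJ5TA, CHON-002, RPE1) and cancer lines (DLD1, HCT116). Cells were immunostained for nucleolin and UBF and the nucleolar normality score was measured per field of view, with 4 fields per drug. Scores are normalized to each cell line's own DMSO control. Dose and time are not stated for this panel.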
row,Compound,nucleolar normality score
1,CC[C@@]1(O)C(=O)OCc2c1cc1n(c2=O)Cc2cc3ccccc3nc2-1 [Camptothecin],0.473 ± 0.03
